An excerpt weighted towards active compounds, which were near 7.3% of everything screened.
ELG1 genotoxic: inducers of genotoxicity in HEK293T ELG1-luciferase cells. HEK293T ELG1-luciferase reporter, luminescence, 16 h. Potency, µM (highest dose often 46 µM), most hits filed as activators. actives 1.3% (n = 330,000). AID 504466; note: nearly all actives have a fitted effect of over 60% in size
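DMSO vehicle served as control against compound-treated ELG1-luciferase HEK293T cells; exposure lasted 16 hr at 37 °C and 5% CO2, followed by ONE-Glo luminescence detection after 30 min.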
NPC1 prom act: activates the NPC1 promoter | actives 2.4% (n = 320,000) | Potency, µM (top dose mostly 9.22 µM), usual class: activators | Huh7 NPC1 promoter luciferase reporter, 24 h; note: nearly all actives have a fitted effect of over 60% in size
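Quantitative HTS used a cell-based reporter: Huh7 cells stably bearing the NPC1 promoter upstream of luciferase were treated with compounds for 24 h, and promoter activation was read as luminescence.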
Luc counter: Kinase-Glo luciferase inhibition (counter-screen) | Q27757 | Potency, µM (series often up to 38.3 µM), usual class: inhibitors | Kinase-Glo luciferase, ATP luminescence, 8 min | actives 0.28% (n = 200,000) | AID 1379; note: nearly all actives have a fitted effect of over 60% in size
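Light output from Kinase-Glo luciferase with luciferin and 10 uM ATP in 50 mM imidazole pH 7.2, KCl, MgCl2, Tween 20, BSA; compound pin-delivered, 8-min ambient incubation, then luminescence read.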
Rab9 prom act: activators of Rab9 promoter; Huh7 Rab9 promoter-luciferase reporter, luminescence, 24 h; Potency, µM (titrated, usually from 9.22 µM), usual class: activators; actives 2.8% (n = 320,000); AID 485297; note: nearly all actives have a fitted effect of over 60% in size
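Measured in stably transfected Huh7 cells bearing a Rab9 promoter–luciferase construct: 24 h compound treatment at 37 °C, followed by luminescence detection.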
SMN2 splice up: increases expression of the SMN2 splice variant; actives 2.8% (n = 210,000); AID 1458; Potency, µM (doses to about 46.1 µM), actives largely listed as activators; HEK293 SMN2-luciferase splicing reporter, luminescence, 30-36 h; note: nearly all actives have a fitted effect of over 55% in size
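HEK293 cells carry an SMN2 minigene-luciferase reporter in which exon 7 inclusion puts luciferase in frame. Cells were seeded at 2000 cells/well, attached for 10-12 hours, then exposed to compounds for 30-36 hours at 37C before ONE-Glo luminescence.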
FLuc counter: inhibits or activates purified firefly luciferase, miR-21 counter-screen. P08659. purified FLuc, Km substrates, luminescence inhibition. Potency, µM (doses to about 57.5 µM), hits mostly inhibitors. actives 6.9% (n = 360,000). AID 588342; note: nearly all actives have a fitted effect of over 55% in size
Target sequence (P08659 whole entry, looked up): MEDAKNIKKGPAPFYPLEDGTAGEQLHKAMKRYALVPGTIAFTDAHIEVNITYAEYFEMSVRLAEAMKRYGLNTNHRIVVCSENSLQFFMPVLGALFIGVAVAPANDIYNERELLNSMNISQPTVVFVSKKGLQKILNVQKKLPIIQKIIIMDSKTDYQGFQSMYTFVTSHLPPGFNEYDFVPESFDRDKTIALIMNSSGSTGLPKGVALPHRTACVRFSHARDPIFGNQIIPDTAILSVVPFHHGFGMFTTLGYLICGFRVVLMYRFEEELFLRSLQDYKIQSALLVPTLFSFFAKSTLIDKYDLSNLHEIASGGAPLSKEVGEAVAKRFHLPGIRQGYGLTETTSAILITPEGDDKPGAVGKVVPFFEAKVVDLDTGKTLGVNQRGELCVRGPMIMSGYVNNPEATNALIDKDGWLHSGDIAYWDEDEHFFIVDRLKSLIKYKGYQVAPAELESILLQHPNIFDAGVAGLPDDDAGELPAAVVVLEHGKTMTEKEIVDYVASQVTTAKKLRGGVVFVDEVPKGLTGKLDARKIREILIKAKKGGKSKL
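Purified P. pyralis luciferase (10nM final) with 10uM D-luciferin and 10uM ATP (Km levels) in 50mM Tris acetate pH 7.5, 10mM Mg acetate, 0.01% Tween-20, 0.05% BSA; qHTS 6-point titration, ~60 µM downward; luminescence read.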
Large screens that a line does not name were inactive. Calls come from the whole dose curve; as a rule, active = well fitted curve in the direction sought with a large enough effect; inconclusive = small, poorly fitted or top-dose-only effect, or another doubt; inactive = no such curve, though single readings can be large; an effect the other way counts as inactive or inconclusive.

COCCn1c(C)cc(C(=O)COC(=O)C23CC4CC(CC(O)(C4)C2)C3)c1C	ELG1 genotoxic inconclusive, NPC1 prom act 0.355µM, Rab9 prom act 0.355µM, SMN2 splice up inconclusive, FLuc counter 1.51µM
CC(C)n1cc(/C=N/Nc2ccc(C(=O)O)cc2)c2ccccc21	ELG1 genotoxic inconclusive, FLuc counter 6.01µM (no result: Luc counter, SMN2 splice up)
O=C(N/N=C\c1ccc([N+](=O)[O-])s1)C1COc2ccccc2O1 (stereo not drawn)	NPC1 prom act inconclusive, Rab9 prom act 1.12µM (no result: Luc counter, SMN2 splice up)
O=C(N/N=C/c1ccoc1)c1ccc(Cl)cc1	FLuc counter inconclusive (no result: Luc counter, SMN2 splice up)
COc1ccc(CCn2c(C)cc(C(=O)COC(=O)c3cnccn3)c2C)cc1	none (no result: Luc counter, SMN2 splice up)
Cc1cccc(NC(=O)CSc2nnc3[nH]c(=O)cc(-c4ccccc4)n23)c1C	FLuc counter 3µM (no result: ELG1 genotoxic, NPC1 prom act, Luc counter, Rab9 prom act, SMN2 splice up)
CS(=O)(=O)c1ccc(C(=O)Nc2ccc(-c3nc4ccccc4[nH]3)cc2)cc1	NPC1 prom act inconclusive, Rab9 prom act 2.5µM (no result: Luc counter, SMN2 splice up)
S=c1nc2ccccc2c2nc(-c3ccccc3Cl)[nH]n12	FLuc counter inconclusive (no result: Luc counter, SMN2 splice up)
CCn1cc(/C=N/NC(=O)c2ccc3c(c2)OCO3)c(C)n1	SMN2 splice up inconclusive, FLuc counter inconclusive
Cc1ccc(-c2cnc(-c3ccncc3)o2)cc1	ELG1 genotoxic 18µM, NPC1 prom act inconclusive, Rab9 prom act inconclusive, SMN2 splice up 22µM, FLuc counter 6.7µM
O=C(c1ccco1)N1CCN(c2ccnc3cc(Cl)ccc23)CC1	none
CC(C)[C@H](NS(=O)(=O)c1ccccc1)C(=O)OCC(=O)NC1CCCCC1	none (no result: NPC1 prom act, Luc counter, Rab9 prom act, SMN2 splice up, FLuc counter)
O=[N+]([O-])c1ccc(-c2ncc(-c3ccc(Br)cc3)o2)cc1	NPC1 prom act inconclusive, Rab9 prom act inconclusive, FLuc counter inconclusive (no result: Luc counter, SMN2 splice up)
COc1cc(CCCN2CCNC[C@@H]2C(C)O)cc(OC)c1OC (stereo partly drawn)	none (no result: Luc counter, SMN2 splice up)
O=C(CCCCl)Nc1nc(-c2ccc3c(c2)OCCO3)cs1	ELG1 genotoxic 5.8µM, NPC1 prom act 3.5µM, Rab9 prom act 3.2µM, FLuc counter 11µM (no result: Luc counter, SMN2 splice up)
COC(=O)c1c(C(=O)OC)c(-c2ccc(OC)cc2)n2c1CCC2	none (no result: Luc counter, SMN2 splice up)
Cn1c(Nc2ccccc2)nc2ccccc21	FLuc counter inconclusive (no result: Luc counter, SMN2 splice up)
O=C(CN1Cc2ccccc2C1=O)Nc1ccc2c(c1)OCCO2	Rab9 prom act inconclusive, FLuc counter 24µM (no result: Luc counter, SMN2 splice up)
CCCCC(=O)OCC(=O)c1[nH]c(C)c(C(C)=O)c1C	FLuc counter 11µM
CCOC(=O)N1CCN(C(=O)COc2ccccc2OC)CC1	none
CCCc1cc(=O)oc2c(C)c(OCC(=O)N3CCC[C@@H]3C(=O)O)ccc12	none (no result: Luc counter, SMN2 splice up)
COCCn1c(C)cc(C(=O)COC(=O)C2CC(=O)N(CCc3ccc(OC)c(OC)c3)C2)c1C (stereo not drawn)	FLuc counter 10.7µM (no result: Luc counter, SMN2 splice up)
O=C(CC(=O)N/N=C/c1ccc(F)cc1)N/N=C/c1ccc(F)cc1	FLuc counter 15µM (no result: Luc counter, SMN2 splice up)
Fc1cccc2sc(N3CCOCC3)nc12	SMN2 splice up inconclusive, FLuc counter inconclusive
COc1ccc(-n2ncc3c(NCC(C)C)ncnc32)cc1	ELG1 genotoxic inconclusive, NPC1 prom act 0.4µM, Rab9 prom act 0.35µM, SMN2 splice up 2µM, FLuc counter 1.1µM
Cc1ccc(NC(=S)/N=C(\N)Nc2nc(C)c3ccccc3n2)cc1C	FLuc counter 10.7µM
O=C(Nc1c(C(=O)Nc2cccc(F)c2)oc2ccccc12)c1ccc2c(c1)OCO2	ELG1 genotoxic inconclusive, FLuc counter 8.49µM
FC(F)(F)c1cccc(-c2nc3nc(Cl)c(Cl)nc3[nH]2)c1	NPC1 prom act inconclusive, Rab9 prom act inconclusive, FLuc counter 4.3µM
O=C(NCCc1ccccc1)c1cc(-c2ccc(Cl)c(Cl)c2)on1	none (no result: ELG1 genotoxic, NPC1 prom act, Luc counter, Rab9 prom act)
CN(C)/C=C1/Sc2ccccc2C1=O	FLuc counter inconclusive
Cc1cc(Oc2ccc(=O)[nH]n2)nc(Cl)n1	ELG1 genotoxic inconclusive, NPC1 prom act 1µM, Rab9 prom act 3.2µM, FLuc counter 15µM (no result: Luc counter, SMN2 splice up)
COc1ccccc1/C=C/C=NC1C(=O)N(c2ccccc2)[N+](C)=C1C (stereo not drawn)	FLuc counter inconclusive (no result: Luc counter, SMN2 splice up)

Compound activity deposited in PubChem by National Center for Advancing Translational Sciences (NCATS).
